Compounds with a hit are over-represented: about 9% of the library has one in this group of screens.
BAZ2B block – qHTS Assay for Inhibitors of BAZ2B; Bromodomain adjacent to zinc finger domain protein 2B (Homo sapiens), Q9UIF8; 4.4% of 360,000 active; AlphaScreen BAZ2B-H3K14Ac peptide displacement; AID 504333, 2011; Potency, µM (top dose mostly 114 µM), for inactives: at the top dose activity change, negative = inhibition, most hits filed as inhibitors; note: % is set by controls: 0 for no effect and ±100 for the full control effect; nearly all actives have a fitted effect of over 60% in size
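Multi-concentration screen (max 110 uM) measuring displacement of acetylated histone H3 peptide from BAZ2B by AlphaScreen, using 50 nM protein, 50 nM peptide and 10 ug/mL streptavidin donor plus Ni-chelate acceptor beads.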
JMJD2A Tudor inh – qHTS Assay for Inhibitors of JMJD2A-Tudor Domain. AID 504339, 2011. 4.4% of 390,000 active. AlphaScreen JMJD2A-Tudor / H3K4me3 peptide binding. Potency, µM (doses to about 114 µM), without a hit: at the top dose activity change, negative = inhibition, usual class: inhibitors; note: % is set by controls: 0 for no effect and ±100 for the full control effect; nearly all actives have a fitted effect of over 50% in size
G9a inh – qHTS Assay for Inhibitors of Histone Lysine Methyltransferase G9a | Histone-lysine N-methyltransferase EHMT2 (Homo sapiens), Q96KQ7 | G9a H3K9 monomethylation, AlphaScreen, 2 h | Potency, µM (series often up to 102 µM), without a hit: at the highest dose activity, negative = inhibition, actives largely listed as inhibitors | 8.8% of 350,000 active | AID 504332, 2011; note: % is set by controls: 0 for no effect and ±100 for the full control effect; nearly all actives have a fitted effect of over 75% in size
Target sequence (Q96KQ7 913-1193 limits assumed): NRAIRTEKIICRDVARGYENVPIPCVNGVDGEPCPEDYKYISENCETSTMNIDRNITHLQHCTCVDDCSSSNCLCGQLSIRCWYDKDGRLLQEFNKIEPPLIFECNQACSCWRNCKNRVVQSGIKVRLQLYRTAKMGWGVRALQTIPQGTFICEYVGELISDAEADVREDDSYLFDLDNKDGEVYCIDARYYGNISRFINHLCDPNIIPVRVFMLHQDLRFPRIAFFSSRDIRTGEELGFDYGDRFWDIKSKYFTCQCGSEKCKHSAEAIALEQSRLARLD
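AlphaScreen read-out: biotin-H3K9 peptide (500 nM) methylation by 20 nM enzyme with 20 uM SAM, 2 h at room temperature after 15 min compound preincubation; anti-monomethyl H3K9 antibody plus donor/acceptor beads, 10 min dark.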
HP1b chromo inh – HTS for Inhibitors of HP1-beta Chromodomain Interactions with Methylated Histone Tails; 0.56% of 390,000 active; Chromobox protein homolog 1 (Homo sapiens), P83916; Potency, µM (top dose mostly 114 µM), for inactives: at the highest dose activity change, negative = inhibition, most hits filed as inhibitors; AID 540317, 2011; AlphaScreen HP1-beta / biotin-H3K9me3 peptide binding; note: nearly all actives have a fitted effect of over 70% in size
Target sequence (P83916 whole entry, looked up): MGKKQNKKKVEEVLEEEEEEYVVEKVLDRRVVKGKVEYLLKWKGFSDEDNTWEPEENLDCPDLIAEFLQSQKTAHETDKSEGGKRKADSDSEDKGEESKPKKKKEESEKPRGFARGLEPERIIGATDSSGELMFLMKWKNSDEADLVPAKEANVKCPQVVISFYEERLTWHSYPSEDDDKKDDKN
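AlphaScreen: HP1-beta (50 nM) preformed 30 min with biotin-H3(1-18)K9me3 peptide (50 nM) in PBS pH 7.4, 0.01% Tween-20. Compound added for 30 min at RT, then streptavidin donor/nickel chelate acceptor beads (10 ug/mL) for 30 min.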
ALOX12 inh – Primary qHTS assay for inhibitors of human arachidonate 12S-lipoxygenase (ALOX12): Round 2; purified 12hLO, xylenol orange hydroperoxide absorbance; Potency, µM (highest dose often 108 µM), without a hit: at the top dose activity change, negative = inhibition, hits mostly inhibitors; 1.1% of 580,000 active; note: % is set by controls: 0 for no effect and ±100 for the full control effect
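Purified human 12hLO at 150 nM in 25 mM Hepes, 0.01% Triton X-100, pH 7.0, preincubated 15 min at room temperature with compound. Reaction started with 40 uM arachidonic acid, 30 min at room temperature. Hydroperoxide measured by Fe-xylenol orange, 573/405 nm absorbance ratio.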
PLK1 PBD block – qHTS for Inhibitors of PLK1-PDB (polo-like kinase 1 - polo-box domain): Primary Screen | AID 720504, 2013 | Potency, µM, for the others: max response, negative = inhibition, most hits filed as inhibitors | Serine/threonine-protein kinase PLK1 (Homo sapiens), P53350 | 2.8% of 360,000 active | Plk1 PBD binding of FITC phosphopeptide, fluorescence polarization; note: series mostly up to about 57 µM; % is set by controls: 0 for no effect and ±100 for the full control effect; nearly all actives have a fitted effect of over 65% in size
Numbers without * were called inactive; [ ] = remark or other dose. Calls come from the whole dose curve; as a rule, active = well fitted curve in the direction sought with a large enough effect; inconclusive = small, poorly fitted or top-dose-only effect, or another doubt; inactive = no such curve, though single readings can be large; an effect the other way counts as inactive or inconclusive. Potency is the fitted concentration of half-maximal effect.

What do the screens show for `COc1ccc(/C=N/OCC(=O)Nc2nc3ccccc3s2)cc1OC`?
BAZ2B block: -1.8%; JMJD2A Tudor inh: 50.1µM*; G9a inh: 7.0%; HP1b chromo inh: -0.8%; ALOX12 inh: -3.7%; PLK1 PBD block: 16.8µM*

Results for Cn1cc[nH]c1=S ?
BAZ2B block: -22.7%; JMJD2A Tudor inh: inconclusive; G9a inh: 44.7µM*; HP1b chromo inh: 16.0%; ALOX12 inh: -14.3%; PLK1 PBD block: -3.8%

Results for O=C1/C(=C\c2cccs2)Sc2ccc3ccccc3c21 ?
BAZ2B block: inconclusive; JMJD2A Tudor inh: inconclusive; G9a inh: 7.94µM*; HP1b chromo inh: inconclusive; ALOX12 inh: -25.0%; PLK1 PBD block: -7.4%

Results for Cc1ccc(NC(=O)c2ccc(-n3cccn3)c([N+](=O)[O-])c2)cc1 ?
BAZ2B block: -10.4%; JMJD2A Tudor inh: -30.8%; G9a inh: 9.8%; HP1b chromo inh: -7.8%; ALOX12 inh: -9.5%; PLK1 PBD block: -10.9%

What do the screens show for `O=C(COC(=O)c1ccc([N+](=O)[O-])cc1)NC12CC3CC(CC(C3)C1)C2`?
JMJD2A Tudor inh: -2.9%; HP1b chromo inh: 22.3%; ALOX12 inh: 2.1%; PLK1 PBD block: 7.7%

Results for O=C(CSc1ccc(-c2ccccn2)nn1)Nc1nccs1 ?
BAZ2B block: -9.3%; JMJD2A Tudor inh: 2.51µM*; G9a inh: 39.6%; HP1b chromo inh: 15.6%; ALOX12 inh: -2.1%; PLK1 PBD block: -0.9%

What do the screens show for `CC1=CC(C)(C)n2c(O)c(N=N)c3c(C)ccc1c32`?
BAZ2B block: inconclusive; JMJD2A Tudor inh: 44.7µM*; G9a inh: 50.1µM*; HP1b chromo inh: -16.4%[57 µM]; ALOX12 inh: 4.6%; PLK1 PBD block: -24.6%

How did COc1ccc(CCC(=O)NC2CC(=O)N(c3cccc(F)c3)C2)cc1 (configuration not stated) do in these assays?
BAZ2B block: 1.0%; JMJD2A Tudor inh: -10.7%; G9a inh: -2.6%[59 µM]; HP1b chromo inh: 42.9%; ALOX12 inh: -1.9%

How did O=C(c1ccco1)N1CCN(C(c2ccc(F)cc2)c2nnnn2Cc2cccs2)CC1 (configuration not stated) do in these assays?
BAZ2B block: inconclusive; JMJD2A Tudor inh: -34.7%; G9a inh: inconclusive; HP1b chromo inh: 17.3%; ALOX12 inh: inconclusive; PLK1 PBD block: 0.1%

How did Cc1noc(-c2cn(C3CCN(C(=O)c4sccc4C)CC3)nn2)n1 do in these assays?
ALOX12 inh: 16.6%

How did O=c1oc2ccccc2n1Cc1ccccc1 do in these assays?
BAZ2B block: -12.2%; JMJD2A Tudor inh: 20.4%; G9a inh: 10.5%; HP1b chromo inh: 36.8%; ALOX12 inh: -16.7%; PLK1 PBD block: -3.3%

How did O=C(Nc1ccc2c(c1)nc1n2CCSC1)c1ccccc1 do in these assays?
BAZ2B block: 2.6%; JMJD2A Tudor inh: 0.0%; G9a inh: inconclusive; HP1b chromo inh: 15.0%; ALOX12 inh: -15.1%; PLK1 PBD block: -12.7%

What do the screens show for `CC(O)CNc1ncnc2nc[nH]c12` (configuration not stated)?
BAZ2B block: 4.7%; JMJD2A Tudor inh: -6.2%; G9a inh: 11.0%[2.33 µM]; HP1b chromo inh: 41.3%; ALOX12 inh: -15.1%; PLK1 PBD block: -0.8%

What do the screens show for `COC(=O)C(C)NC(=S)N1CCN(c2c(F)cc3c(=O)c(C(=O)O)cn(C4CC4)c3c2OC)CC1C` (configuration not stated)?
BAZ2B block: -17.8%; JMJD2A Tudor inh: 5.3%; G9a inh: -1.5%[12.7 µM]; HP1b chromo inh: 33.2%; ALOX12 inh: 8.91µM*; PLK1 PBD block: 4.8%

What do the screens show for `CCC(=O)Nc1cccc(-c2nc3ccc(C)cc3o2)c1`?
BAZ2B block: -2.8%; JMJD2A Tudor inh: -15.1%; G9a inh: 23.8%; HP1b chromo inh: 33.5%; ALOX12 inh: 0.0%; PLK1 PBD block: -18.5%

How did CCOC(=O)C1=C(C)N=c2s/c(=C\c3ccc(OC(C)=O)c(OCC)c3)c(=O)n2C1/C=C/c1ccccc1 (configuration not stated) do in these assays?
BAZ2B block: 1.8%; JMJD2A Tudor inh: 44.7µM*; G9a inh: -1.0%[59 µM]; HP1b chromo inh: 3.1%; ALOX12 inh: -14.3%; PLK1 PBD block: 1.8%

Results for O=C(Nc1cccc(OC2CCCC2)c1)C1CCCO1 (configuration not stated) ?
ALOX12 inh: 15.8%

What do the screens show for `CC(=O)Nc1ccc(SCC(=O)Nc2sccc2C#N)cc1`?
BAZ2B block: -11.7%; JMJD2A Tudor inh: -9.1%; G9a inh: inconclusive; HP1b chromo inh: 15.1%; ALOX12 inh: -14.8%; PLK1 PBD block: -19.3%

What do the screens show for `COc1cccc(CN2CCNC(=O)C2CC(=O)N(C)C2CCCCC2)c1` (configuration not stated)?
BAZ2B block: -19.9%; JMJD2A Tudor inh: -13.6%; G9a inh: 50.1µM*; HP1b chromo inh: 31.5%; ALOX12 inh: 23.8%; PLK1 PBD block: -12.4%

How did O=C(CNC(=O)c1ccc2c(c1)OCO2)Nc1ncccc1O do in these assays?
BAZ2B block: inconclusive; JMJD2A Tudor inh: 56.2µM*; G9a inh: inconclusive; HP1b chromo inh: 5.5%; ALOX12 inh: -14.3%; PLK1 PBD block: -12.9%

How did COc1ccc(CCNC2CC(=O)N(CCc3ccccc3)C2=O)cc1 (configuration not stated) do in these assays?
BAZ2B block: 2.6%; JMJD2A Tudor inh: -6.5%; G9a inh: 6.4%[12.7 µM]; HP1b chromo inh: 15.4%; ALOX12 inh: 17.9%; PLK1 PBD block: -3.7%

What do the screens show for `COc1cc(/C=C(\C#N)C(=O)Nc2cccc(C(=O)O)c2)ccc1OCc1ccc(F)cc1`?
BAZ2B block: -28.9%; JMJD2A Tudor inh: -28.9%; G9a inh: inconclusive; HP1b chromo inh: 25.8%; ALOX12 inh: -10.0%; PLK1 PBD block: inconclusive

Screening results deposited in PubChem by National Center for Advancing Translational Sciences (NCATS).
